The entries come from a sample that favours hits as a whole.
Six1-Eya2 inh = blocks human Six1 binding to Eya2; Q15475+O00167; AlphaScreen GST-Six1/His-Eya2 binding, biochemical; hits give low values; activity change, % (concentration not given with the values); actives 0.56% (n = 360,000); AID 651725; in the data active means activity change below about -65%; inconclusive means mostly about -30% to -63%; further: on the % scale 0 is the no-effect control and ±100 the full control effect
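Homogeneous AlphaScreen proximity assay pairing GST-Six1 with His-tagged Eya2 (added as 5X mix: 250 nM and 500 nM) in 50 mM Tris pH 8.0, 300 mM NaCl, 1 mM TCEP. Glutathione donor and nickel acceptor beads; 1 h, 37 °C, dark.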
L3MBTL1 inh-1 = blocks human L3MBTL1 | Q9Y468 | AlphaScreen L3MBTL1–H3K9me1 peptide binding | Potency, µM (top dose mostly 57.1 µM), inactives show top-dose activity, negative = inhibition, actives largely listed as inhibitors | actives 0.66% (n = 230,000); further: potency means the concentration at half of the fitted maximal effect; on the % scale 0 is the no-effect control and ±100 the full control effect; nearly all actives have a fitted effect of over 60% in size
Target sequence (Q9Y468 whole entry, looked up): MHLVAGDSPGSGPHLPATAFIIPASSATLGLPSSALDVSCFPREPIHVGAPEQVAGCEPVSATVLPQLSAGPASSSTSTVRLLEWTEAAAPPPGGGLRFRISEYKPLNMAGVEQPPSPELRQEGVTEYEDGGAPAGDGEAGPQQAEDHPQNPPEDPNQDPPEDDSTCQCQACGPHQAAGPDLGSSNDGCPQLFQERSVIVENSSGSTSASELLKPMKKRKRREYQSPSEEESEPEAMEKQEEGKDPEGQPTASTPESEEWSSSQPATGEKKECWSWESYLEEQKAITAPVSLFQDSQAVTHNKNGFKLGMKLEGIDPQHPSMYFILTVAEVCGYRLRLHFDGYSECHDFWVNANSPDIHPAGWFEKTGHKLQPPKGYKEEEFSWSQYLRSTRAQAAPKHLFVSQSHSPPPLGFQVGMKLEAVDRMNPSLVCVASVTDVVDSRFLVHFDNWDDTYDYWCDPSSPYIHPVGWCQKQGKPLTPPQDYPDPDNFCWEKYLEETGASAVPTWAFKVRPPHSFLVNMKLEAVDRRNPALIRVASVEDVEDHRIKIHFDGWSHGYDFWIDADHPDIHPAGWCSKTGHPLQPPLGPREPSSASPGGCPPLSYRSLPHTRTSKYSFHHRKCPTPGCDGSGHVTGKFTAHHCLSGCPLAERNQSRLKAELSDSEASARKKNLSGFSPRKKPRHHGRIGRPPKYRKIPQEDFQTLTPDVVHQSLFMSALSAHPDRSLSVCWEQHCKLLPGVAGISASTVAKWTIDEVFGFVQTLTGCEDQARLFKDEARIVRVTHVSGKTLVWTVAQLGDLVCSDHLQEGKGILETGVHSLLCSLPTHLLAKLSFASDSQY
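Displacement of a biotinylated histone H3(1-15) peptide monomethylated at Lys9 (75 nM) from L3MBTL1 (50 nM) was measured by AlphaScreen after a 30 min room-temperature compound incubation; cefsulodin titration served as intraplate control.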
KDM4E inh = JMJD2E (human) inhibition; AID 2147; Potency, µM (top dose mostly 57.1 µM), without a hit: top-dose activity change, negative = inhibition, hits mostly inhibitors; actives 1.6% (n = 230,000); B2RXH2; JMJD2E catalytic domain, FDH-coupled NADH fluorescence (FDH is formaldehyde dehydrogenase);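 further: potency means the concentration at half of the fitted maximal effect; 0% = wells with enzyme and -100% = buffer wells without enzyme; nearly all actives have a fitted effect of over 50% in size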
CtBP-E1A blk = blocks the CtBP interaction with E1A; AlphaScreen GST-E1A/His-CtBP binding, 1536-well; hits give low values; activity change, % (concentration not given with the values); AID 651724; actives 0.49% (n = 340,000); in the data active means activity change below about -65%; inconclusive means mostly about -30% to -63%; further: on the % scale 0 is the no-effect control and ±100 the full control effect
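Homogeneous bead-based format: GST-tagged E1A captured on glutathione donor beads, His-tagged CtBP on nickel acceptor beads; compounds precede bead addition by 2 h at 37 °C.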
L3MBTL1 inh-2 = validation of human L3MBTL1 methyl-lysine binding inhibitors; shares compounds with L3MBTL1 inh-1; L3MBTL1 methyl-lysine binding inhibition, biochemical qHTS; Potency, µM, most hits filed as inhibitors; actives 91% (n = 500); AID 540279; further: potency means the concentration at half of the fitted maximal effect; nearly all actives have a fitted effect of over 70% in size
AlphaScreen ctr2 = counter-screen for L3MBTL1 inhibitors: AlphaScreen signal interference; 500 tested, under 10 active; AlphaScreen counterscreen, signal inhibition; Potency, µM (top dose mostly 57.1 µM), for the others: top-dose activity change, negative = inhibition, actives largely listed as inhibitors; shares compounds with L3MBTL1 inh-1; further: potency means the concentration at half of the fitted maximal effect; 0% is about no effect
* hit, by the source's call; u = inconclusive; x = not tested or not shown; [ ] = dose if it differs, or a comment. Unless noted, the call rests on the fitted dose curve; in most records, active means well fitted curve in the direction sought with a large enough effect; inconclusive means small, poorly fitted or top-dose-only effect, or another doubt; inactive means no such curve, though single readings can be large; an effect the other way counts as inactive or inconclusive.

SMILES	Six1-Eya2 inh	L3MBTL1 inh-1	KDM4E inh	CtBP-E1A blk	L3MBTL1 inh-2	AlphaScreen ctr2
O=C(c1ccco1)N1CCN(C(=O)c2cc(-c3ccncc3)nc3ccc(Br)cc23)CC1	-22.9	x	x	-8.3	x	x
CCOC(=O)CNC(=O)O[C@@H]1C(=O)c2cc(Br)ccc2O[C@H]1c1cccc(OC)c1	x	x	-0.9%	x	x	x
Cc1cc(C)c2nc(N3C(=O)C(O)=C(C(=O)c4ccco4)C3c3cccc(O)c3)sc2c1 (stereo not drawn)	-7.7	31.6µM*	x	-11.2	23.8*	0.1%
O=C(CSc1nccc(=O)[nH]1)c1c[nH]c2ccccc12	1.5	6.9%	1.2%	-1.3	x	x
CCCCC/C=C\C/C=C\CC1OC1C/C=C\CCCC(=O)O (stereo not drawn)	x	x	-4.4%	x	x	x
CCCCCCNC(=O)c1cc(-c2ccco2)nc2ccccc12	-26.1	14.1µM*	u	6.7	7.52*	8.5%
N#Cc1c(=O)c2nc(NCCCO)ncc2n2c(=O)c3ccccc3[nH]c12	u	10µM*	u	u	5.97*	45.5%
COC(=O)C1CCN(C(=O)c2cc(-c3ccco3)nc3ccccc23)CC1	-29.7	0.794µM*	x	x	5.32*	2.3%
Cc1cccc(Cn2c(C)nc3c(N)c(C)c(C)cc32)c1	-10.7	u	-9.2%	x	x	x
CCC(C)NC(=O)C1(N2C(=O)c3ccccc3C2=O)CCCC1 (stereo not drawn)	2.4	x	x	0.2	x	x
CC(=O)Nc1ccc2c(COC(=O)CC3Sc4ccccc4NC3=O)cc(=O)oc2c1 (stereo not drawn)	18.5	25.1µM*	u	-20.2	8.44*	10.9%
Cc1ccc(-c2nn(-c3ccccc3)cc2/C=C/C(=O)O)o1	-1.2	-16.0%	u	x	x	x
Cc1ccc(-n2c(C)nc3oc4ccccc4c(=O)c3c2=O)cc1	-20.4	39.8µM*	1.5%	-23.2	26.7*	-2.0%
O=C(CSc1nnc(CNC(=O)c2cccc(C(F)(F)F)c2)o1)NCC1CCCO1 (stereo not drawn)	-0.6	x	x	9.0	x	x
O=C(Nc1ccc(F)cc1F)c1noc2c1CCC2	-4.6	31.6µM*	3.4%	3.9	6.7*	6.3%
N#Cc1c(N)oc(-c2ccccc2)c1-c1ccccc1	-5.2	-0.2%	-17.7%	0.9	x	x
O=C(NC1CC1)C1CCN(S(=O)(=O)c2cc([N+](=O)[O-])ccc2Cl)CC1	-12.7	7.94µM*	x	-0.1	2.99*	7.1%
N#Cc1nc(COc2ccccc2Cl)oc1N1CCCC1	-23.0	28.2µM*	-3.6%	-0.6	u	u
O=C(CC1Sc2ccccc2NC1=O)Nc1cccc(C(=O)O)c1 (stereo not drawn)	-23.0	11.2µM*	1.5%	0.0	0.947*	10.8%
C=CCn1c(SCC(=O)c2ccc(O)c(O)c2)nnc1-c1cccnc1	u	6.31µM*	3.55µM*	0.8	2.99*	u
CCCCC[C@H](O)/C=C/C=C\C/C=C\CCCCCCC(=O)O	x	x	8.0%	x	x	x
O=C(C1=C(O)C(=O)N(c2nc3ccc(Cl)cc3s2)C1c1ccco1)c1ccco1 (stereo not drawn)	-25.9	20µM*	x	-11.8	5.97*	-3.5%
Cc1csc2c(=O)sc(NC(=O)c3cccs3)nc12	-7.3	x	8.9%	-4.1	x	x
CCCCCCCCCCCCCCCC(=O)NCC(=O)O	x	x	5.1%	x	x	x
CC(=O)N(CCC(c1ccco1)C(C)C)Cc1ccc(OC(C)C)cc1 (stereo not drawn)	-3.3	-10.3%	1.0%	-2.1	x	x
SMILES	Six1-Eya2 inh	L3MBTL1 inh-1	KDM4E inh	CtBP-E1A blk	L3MBTL1 inh-2	AlphaScreen ctr2
COc1ccc(-c2ncccc2O)cc1	5.2	x	u	-5.4	x	x
O=c1oc2ccccc2c(O)c1C=NCc1ccccn1	u	15.8µM*	2.9%	u	21.2*	24.7%
CN(C)C(CNC(=O)c1cc(-c2ccco2)nc2ccccc12)c1ccccc1 (stereo not drawn)	-28.0	7.94µM*	x	2.1	2.67*	-6.5%
Cc1csc(SCC(=O)Nc2oc(C)c3c(C)n[nH]c(=O)c23)n1	-7.5	5.4%	x	0.3	x	x
COc1cc(OC)c(OC)cc1/C=N/NC(=O)c1ccc(=O)n(C)c1	-2.9	6.7%	-21.0%	-0.6	x	x
COc1ccc(NC(=O)COc2cccc3c2CCN(Cc2cccnc2)C3=O)cc1	-4.1	x	x	3.1	x	x
Cc1c(CCC(=O)NCC(=O)O)c(=O)oc2cc3occ(-c4ccccc4)c3cc12	u	x	x	-25.5	x	x
CC(/C=C\c1cccnc1)=C/C(=O)O	-3.6	28.2µM*	-8.1%	10.5	26.7*	0.0%
S=C1SCN(Cc2ccccn2)CN1Cc1ccco1	-80.5*	28.2µM*	-11.7%	u	26.7*	3.8%
Cc1ccc(-n2c(-c3ccco3)nc3nc4ccccc4nc32)cc1	-2.0	-2.3%	u	x	x	x
Cc1ccc([N+](=O)[O-])c(C(=O)N/N=C/c2cccs2)c1	-4.8	x	-7.4%	x	x	x
CC(=O)c1c(COC(=O)c2ccncc2)nc2ccccc2[n+]1[O-]	-9.3	35.5µM*	1.6%	-2.5	u	-1.2%
Oc1ccc(NC(=S)Nc2ccc(F)cc2)cc1	-0.3	-7.6%	x	x	x	x
COc1cc(OC)c(N(C)S(=O)(=O)c2cccc(C(=O)OCC(=O)N(C)Cc3ccccc3)c2)cc1Cl	-7.5	x	x	-11.2	x	x
O=C1CC(c2ccccc2)Oc2cc(O)cc(O)c21 (stereo not drawn)	0.7	x	-2.2%	6.6	x	x
c1cncc(CSc2ccc(-c3cccnc3)nn2)c1	0.8	x	9.5%	0.0	x	x
COc1c2c(nc3ccccc13)O[C@H]([C@@](C)(O)CO)C2	x	x	4.5%[25.5 µM]	x	x	x
Nc1ccc2nc(-c3ccccn3)[nH]c2c1	-75.2*	28.2µM*	u	-70.3*	7.52*	u
O=C(CSc1nc(-c2ccccc2)nc2c1Cc1ccccc1O2)Nc1ccc(C(=O)O)cc1	-80.5*	10µM*	u	-4.7	5.97*	u
CCN(CC(=O)Nc1c(F)cccc1F)C(=O)/C=C/c1ccc2ccccc2n1	-26.3	3.16µM*	x	-1.2	1.68*	8.3%
O=C(O)/C=C/c1nc(-c2ccccc2)n2ccccc12	-8.6	17.8µM*	1.3%	-1.2	u	-15.4%
Cc1c(CCO)c(=O)n2c([nH]c3ccccc32)c1C#N	-15.9	x	x	-15.9	x	x
Cc1ccc(S(=O)(=O)NCC(=O)OC(C)C(=O)NC2CCCCC2C)cc1C (stereo not drawn)	-1.9	0.2%	x	6.6	x	x
O=C(O)c1cc(-c2ccco2)nc2ccc(Br)cc12	u	4.47µM*	u	-6.8	2.38*	1.0%
C=C(C(C)=O)C(O)c1ccc2ccccc2c1 (stereo not drawn)	x	x	-0.2%	x	x	x
Cc1cc(NC(=O)Cc2cccs2)no1	-16.3	28.2µM*	-4.5%	-2.0	3.36*	-20.1%

Source: PubChem BioAssay (National Center for Advancing Translational Sciences (NCATS))
